Compound activity from PubChem BioAssay.
Giardia kill – Giardia lamblia killing; activity change, % at 7.66 µM, hits read low; Giardia lamblia trophozoite viability; actives 0.15% (n = 340,000); in the data active = activity change below about -80%; inconclusive = between about -30% and that limit;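 also: parasites exposed to compound for two days anaerobically before the ATP read; % is scaled to controls: 0 for no effect and ±100 for the full control effect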
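Trophozoites 100 cells/well + cpd; 48 hrs, 37 deg C, anaerobic. ATPLite 1-Step added, 15-30 min RT, luminescence read (ATP-based viability).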
HepG2 viability – kills HepG2 cells in TGF-b inhibitor counter-screen. HepG2 CAGA-GFP viability, ATP luminescence, 18 h. Potency, µM (titrated, usually from 46.1 µM), for inactives: top-dose activity change, negative = cytotoxicity, hits mostly cytotoxic. actives 0.76% (n = 410,000). AID 588856; also: potency is read from the fitted curve at half-maximal effect
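HepG2 CAGA-GFP cells (1000/well, DMEM with 1% FBS) received compound, then TGF-beta at 500 pg/mL final, and were incubated 18 hours at 37 degrees C. Viability was read by CellTiter-Glo luminescence. Media-only wells were set as complete cell-killing and DMSO as no toxicity.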
TGFb SMAD3 inh – TGF-b pathway inhibition | HepG2 CAGA-GFP TGF-b/SMAD3 reporter, GFP fluorescence, 18 h; TGF-beta stimulated, 500 pg/mL final | Potency, µM (doses to about 46.1 µM), for the others: at the highest dose activity, negative = inhibition, most hits filed as inhibitors | actives 1.2% (n = 410,000) | AID 588855; also: potency is read from the fitted curve at half-maximal effect; % is scaled to controls: 0 for no effect and ±100 for the full control effect; nearly all actives have a fitted effect of over 65% in size
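Read-out: total well GFP (ex488/em500-530) summed from mean per-cell fluorescence. Cells: HEPG2 CAGA-GFP, 1% FBS DMEM, 18 h at 37 degrees C with 500 pg/mL final TGF-beta. Unstimulated wells served as the full-inhibition control; stimulated DMSO wells = 0%.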
HT1080NT lethal – kills 2HG-producing HT-1080-NT fibrosarcoma cells; Potency, µM (titrated, usually from 46.1 µM), for the others: at the highest dose activity, negative = less viability, actives largely listed as cytotoxic; HT-1080-NT fibrosarcoma viability, CellTiter-Glo ATP luminescence, 48 h; AID 686970; actives 1.6% (n = 360,000);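 also: NT is the 2HG producing partner of a matched IDH1 knockdown line; potency is read from the fitted curve at half-maximal effect; 0% = DMSO-treated cells and -100% = media-only wells without cells; nearly all actives have a fitted effect of over 55% in size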
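Luminescent CellTiter-Glo readout after 48 hours of compound exposure at 37 degrees C defined viability of HT-1080-NT cells. Activity was normalized to DMSO wells and cell-free media wells; concentration-response curves were fitted and assigned curve classes.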
IL-1B inflam inh – blocks inflammasome-driven IL-1 beta release | activity change, % at 57.5 µM | actives 4.7% (n = 360,000) | THP-1 LPS/ATP IL-1B secretion, AlphaLISA, 16 h; active compounds read low; in the data active = activity change below about -50%; inconclusive = mostly about -30% to -49%; also: % is scaled to controls: 0 for no effect and ±100 for the full control effect
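THP-1 cells pretreated 1 hr with compounds (up to 57.5 uM final), then stimulated with LPS (250 ng/mL final) plus ATP (1.25 mM final); secreted IL-1B measured by AlphaLISA after 16 hr, decreased signal indicating inhibition.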
HT1080 IDH1KD tx – kills HT-1080 cells with IDH1 knockdown; AID 686971; actives 2% (n = 360,000); HT-1080 IDH1 knockdown viability, ATP luminescence, 48 h; Potency, µM (titrated, usually from 46.1 µM), for inactives: top-dose activity, negative = toxicity, actives largely listed as cytotoxic;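 also: potency is read from the fitted curve at half-maximal effect; 0% = DMSO wells and -100% = cell-free medium wells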
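Knockdown cells (IDH1KD HT-1080) received compounds 2 h after plating at 750 cells/well and were kept 48 h at 37 °C in 5% FBS RPMI. A CellTiter-Glo luminescence read gave % activity for curve fitting.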
Starred values were filed as active, the others as inactive; ? = inconclusive; nt = no result shown. Sampled rows, rich in hits. Any-hit rate of the full collection: about 6.5%. Unless noted, calls follow the shape of the dose curve; as a rule, active = well fitted curve in the direction sought with a large enough effect; inconclusive = small, poorly fitted or top-dose-only effect, or another doubt; inactive = no such curve, though single readings can be large; an effect the other way counts as inactive or inconclusive.

SMILES	Giardia kill	HepG2 viability	TGFb SMAD3 inh	HT1080NT lethal	IL-1B inflam inh	HT1080 IDH1KD tx
O=C(N/N=C\c1ccc([N+](=O)[O-])s1)c1cncc(Br)c1	?	3.5µM*	6.3µM*	?	-58*	6.5µM*
Cn1c(=O)c2c(nc(N3CCNCC3)n2Cc2ccccc2Cl)n(C)c1=O	10	5%	6%	6%	0	15%
O=C(/C=C/c1c[nH]c2ccccc12)c1cccc2ccccc12	4	-77%	?	?	-108*	?
CCN(CC)CCn1c(=N)n(CCOc2ccccc2Cl)c2ccccc21	nt	-98%	?	nt	nt	nt
CC(=O)NC(c1ccc(C(C)C)cc1)c1c(O)ccc2ccccc12 (stereo unspecified)	7	-3%	?	?	-75*	?
CCOC(=O)c1cc(-c2ccccc2)n(CCCC(=O)Nc2ccc(C)c(Cl)c2)c1C	nt	-28%	11µM*	nt	nt	nt
N=c1c2c(-c3ccccc3)c(-c3ccccc3)n(Cc3ccco3)c2ncn1CCO	-11	-100%	?	18µM*	?	18µM*
Cc1nc2c(C)c(C)c(C)c(C)c2nc1C	9	1%	-7%	10%	nt	4%
Cc1ccc2c(c1)c1c3n2CCN=C3CCC1	8	-23%	0%	-1%	-96*	-4%
CC1CCN(S(=O)(=O)c2ccc(NC(=O)CN3CCCCCC3)cc2)CC1	1	-8%	2%	-17%	-50*	?
O=C(N/N=C/c1ccccc1C(=O)O)c1cc(-c2ccc3c4c(cccc24)CC3)n[nH]1	-8	-4%	1%	20%	-15	-19%
COc1cc(/C=C(/C#N)c2nc3ccccc3[nH]2)ccc1OCC(=O)Nc1ccccc1C(C)C	7	-50%	?	16%	19	8%
O=C1OC(/C(=C\Nc2ccccc2)[N+](=O)[O-])c2ccccc21 (stereo unspecified)	6	-32%	-8%	?	-104*	?
N#C/C(=N\Nc1ccccc1)C(N)=S	-9	-32%	?	-2%	nt	-9%
O=C(NN1C(=O)c2ccccc2NC1c1ccco1)c1ccccc1 (stereo unspecified)	-7	15%	6%	17%	0	?
Cc1cn2c(-c3ccncc3)nnc2s1	5	4%	-14%	2%	0	0%
S=C(Nc1ccc(Br)cc1Cl)N1CCCC1	2	2%	2%	3%	9	3%
CN(CCOc1ccccc1)CC(O)COc1ccccc1 (stereo unspecified)	-10	-6%	3%	-6%	-10	-9%
NS(=O)(=O)c1ccc(Nc2nc(-c3ccc(O)cc3O)cs2)cc1	-7	6%	0%	16%	-57*	21%
CC1(C)CC(=O)C(C(c2cc([N+](=O)[O-])ccc2Cl)C2C(=O)CC(C)(C)CC2=O)C(=O)C1	2	7%	-12%	-2%	41	5%
CCOc1cc(C(=O)CCC(=O)OCC(=O)NC(=O)NCC(C)C)ccc1O	1	-4%	-9%	6%	26	2%
C[C@@H]1C=CC(=O)O[C@@H]1c1ccc(Cl)cc1	12	-49%	?	?	-108*	?
COc1ccccc1C(=O)NCC(=O)OCC(=O)N(CC(C)C)c1c(N)n(Cc2ccccc2)c(=O)[nH]c1=O	11	-30%	2%	-4%	-3	-2%
CCOc1cc(CNCCSc2nnnn2C)ccc1OCc1ccc(Cl)cc1Cl	nt	11µM*	?	nt	nt	nt
Cc1ccc(-c2nn(-c3ccccc3)cc2C=O)o1	-5	-11%	-7%	?	-16	18µM*
CCCCNc1ccc(C(F)(F)F)cc1S(=O)(=O)NCCc1ccc(F)cc1	0	5µM*	?	?	-63*	?
